Bioassay records deposited in PubChem BioAssay by several laboratories.
This is a sample that favours compounds with a hit; in the whole collection about 3.9% have one here.
NTR1 ag – activates human neurotensin receptor 1; NTR1-U2OS beta-arrestin-GFP spot imaging, agonist mode; activation, % at 20 µM; actives 0.17% (n = 330,000); AID 493036;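 active = activation at or above 40% of the spot to cytoplasm intensity ratio, with at least 20 cells analyzed; inconclusive = wells under 20 cells, flagged as cytotoxic or low count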
Target sequence (P30989 whole entry, looked up): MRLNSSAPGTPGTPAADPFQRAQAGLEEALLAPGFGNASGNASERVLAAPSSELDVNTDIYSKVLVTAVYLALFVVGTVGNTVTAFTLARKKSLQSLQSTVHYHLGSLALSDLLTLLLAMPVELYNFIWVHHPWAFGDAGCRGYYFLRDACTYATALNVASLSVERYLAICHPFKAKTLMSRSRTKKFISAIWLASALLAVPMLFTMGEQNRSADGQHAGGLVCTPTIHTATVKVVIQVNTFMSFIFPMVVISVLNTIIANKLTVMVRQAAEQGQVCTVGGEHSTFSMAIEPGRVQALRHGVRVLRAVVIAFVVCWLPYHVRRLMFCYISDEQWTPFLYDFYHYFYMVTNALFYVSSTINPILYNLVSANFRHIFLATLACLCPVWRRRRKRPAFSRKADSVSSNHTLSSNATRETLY
SUMO HTRF inh – inhibitors of human SUMOylation (UBC9) | P63279 | HTRF SUMOylation assay, SAE1/SAE2 + UBC9, in vitro | inhibition, % at 35 µM | actives 0.36% (n = 290,000) | AID 2006; in the data active = inhibition above about 50%, passing the limit was not always enough; inconclusive = no clear call, values can overlap the other calls
H9c2 protect – myocardial damage modulation in H9c2 cells. actives 0.63% (n = 360,000). H9c2 cardiomyocytes, H2O2 injury protection, ATPLite, 2 h. AID 588492. protection from H2O2 cell death, % at 20 µM;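 active = compounds giving at least 50% protection of heart cells from peroxide-induced death in the single-dose screen, raw or plate-pattern-corrected value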
ALR inh – human ALR oxidase inhibition via reduced H2O2; purified ALR, DTT oxidation, H2O2 HRP-luminol luminescence; inhibition, % (test concentration not listed); actives 3.8% (n = 290,000);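 active = mean replicate inhibition above about 79%, with every replicate also reaching it, limit read from the data; inconclusive = only one of the two criteria met; inactive = mean below limit and not every replicate reaching it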
Target sequence (P55789 whole entry, looked up): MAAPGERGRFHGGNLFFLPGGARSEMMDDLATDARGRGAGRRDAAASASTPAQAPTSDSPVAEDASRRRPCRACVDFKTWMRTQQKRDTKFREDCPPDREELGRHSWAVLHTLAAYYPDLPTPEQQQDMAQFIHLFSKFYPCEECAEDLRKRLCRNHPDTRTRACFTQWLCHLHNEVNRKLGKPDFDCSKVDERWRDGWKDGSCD
Each line names hits and unclear results; the compound was inactive in the other large screens.

O=C(CSCc1ccc(Cl)cc1)Nc1ccc(Br)cc1C(=O)O	ALR inh 96.2
CN(C)CCCNc1ncnc2sc(-c3ccccc3)cc12	none (no result: ALR inh)
CCCCN=c1scc(-c2ccc3c(c2)NC(=O)CO3)n1N=C1CCCC1	none
Oc1ccc(Oc2ccc3c(C(F)(F)F)cc(C(F)(F)F)nc3n2)cc1	ALR inh 99
C/C(=N\NC(=O)Cc1ccc(Cl)cc1)c1ccc(F)cc1	none
CC(C)(C)OC(=O)N1CCC(NC(=O)c2nc[nH]c2C(=O)NCC(=O)OCc2ccccc2)CC1	H9c2 protect 72.2 (no result: ALR inh)
Cc1cc(Sc2nnc(N)s2)c2ccccc2n1	none
COc1ccc(NC(=O)CN(C)Cc2cccs2)cc1Cl	none
O=C(O)/C=C/C(=O)Nc1cccnc1	none (no result: NTR1 ag)
Cc1ccccc1-n1c(-c2ccc(=O)[nH]n2)n[nH]c1=S	none
COc1cc(/C=N/NC(=O)CSc2ccccn2)ccc1O	ALR inh 98.5
O=C(c1ccc(Br)o1)N1CCN=C1SCc1cccc(F)c1	none
COc1ccc(C(=O)/C=C/c2ccsc2)cc1CSCC(=O)O	ALR inh 98.8
Cc1ccc(NC(=S)NNC(=O)c2cccc([N+](=O)[O-])c2)cc1Cl	ALR inh 87.8
COc1ccc(OC)c2[nH]c(C(=O)N/N=C/c3ccccc3O)cc12	none
Cc1ccc(NC2CCCN(C(=O)c3nonc3C)C2)cc1C (configuration not stated)	none (no result: NTR1 ag, SUMO HTRF inh, ALR inh)
CC(C)(C)c1nnc(N/N=C/c2ccccc2O)n(N)c1=O	H9c2 protect 52.0
CCN1CCN(C(=O)CS(=O)Cc2nc(-c3cccc(C)c3)oc2C)CC1 (configuration not stated)	ALR inh 99
O=C(COc1ccccc1Br)NCc1ccco1	none
CCOc1ccc(C(=O)COC(=O)c2nn(CC)c(=O)c3ccccc23)cc1	none (no result: SUMO HTRF inh, ALR inh)
CCN(CC)CCNC(=S)Nc1ccc2nc(N3CCCC3)cc(C)c2c1	ALR inh 99.4
Cc1nc(NC(=O)c2ccccc2)sc1C	none
Cn1c(=O)[nH]c(=O)c2c1nc(Br)n2CC(O)COCc1ccccc1 (configuration not stated)	ALR inh 91.0
CCCCCc1nc(N)c(C#N)c(-c2ccco2)c1CCCC	none (no result: ALR inh)
O=C(NCc1ccc(F)cc1)c1cc(S(=O)(=O)N2CCCCC2)c[nH]1	none
O=C(/C=C/c1ccc(O)c(O)c1)O[C@@H]1C[C@](O)(C(=O)O)C[C@@H](O)[C@H]1O	ALR inh 100 (no result: SUMO HTRF inh)
C=CS(=O)(=O)c1c2cc(OC)ccc2nc2ccc(OC)cc12	none (no result: NTR1 ag, SUMO HTRF inh, ALR inh)
CN1CCN(Cc2nc3ccccc3c(=O)n2Cc2nc(-c3ccc4ccccc4c3)cs2)CC1	ALR inh 98 (no result: NTR1 ag)
CC(=O)Nc1ccccc1NC(=O)c1cccc2ccccc12	none (no result: ALR inh)
Nc1ccccc1SCc1cn2cccnc2n1	ALR inh 97.7
COc1ccc(C2CC(c3ccc(F)cc3)Nc3nc(N)nn32)cc1OC (configuration not stated)	none
CCN(CC)c1ccc(NC(=O)c2cnn(CC)c2)cc1	ALR inh 99.5
OCC1CCCN(Cc2ccc(-c3ccccc3)cc2)C1 (configuration not stated)	ALR inh 99
COc1ccc(-c2c(C#N)c(SCC(=O)Nc3ccccc3)nc3c2CCCC3)cc1	none (no result: SUMO HTRF inh)
Cc1cccc(CS(=O)(=O)c2ncc(Cl)c(C(=O)Nc3c(C)cccc3C)n2)c1	ALR inh 98
Cc1nc(N2CCN(Cc3ccc4c(c3)OCO4)CC2)[nH]c(=O)c1C	none (no result: ALR inh)
CCOc1ccc(C=NNc2ccc(S(=O)(=O)Nc3ccccc3C(=O)O)cc2[N+](=O)[O-])cc1OC	none (no result: SUMO HTRF inh, ALR inh)
C=C(c1ccc(O)cc1)c1ccc(O)cc1	ALR inh 98
COc1ccc2c(c1)C1(C)CC(C)(C)N2C(=O)N1c1ccccc1 (configuration not stated)	none
Cc1ccc(OCC(=O)Nc2ccc3c(c2)nc(CCN2CCOCC2)n3C)cc1	none
O=C1OC(Nc2cc(Br)cc3cccnc23)c2ccccc21 (configuration not stated)	SUMO HTRF inh 88.0
Cc1ccc(S(=O)(=O)NNC(=O)c2cc(C)c(C)cc2N)cc1	none (no result: NTR1 ag, SUMO HTRF inh, ALR inh)
CCc1cc2c(N[C@@H](Cc3c[nH]c4ccccc34)C(=O)O)ncnc2s1	none
CCOc1ccc(/C=N/NC(=O)C2(O)c3ccccc3-c3ccccc32)cc1	none
O=C1Nc2ccc(Br)cc2/C1=C/C(=O)c1ccccc1	none (no result: NTR1 ag, SUMO HTRF inh, ALR inh)
COCCN1C=C2C(=O)C(C)(OC(=O)CCC(=O)OC)C(=O)C=C2C=C1C1CC1 (configuration not stated)	none
COc1ccc(NC(=O)CSc2nc3c(cc2C#N)CN(C)CC3)cc1	ALR inh 97
COc1cc(NC(=O)c2ccco2)c(OC)cc1NC(=O)c1cc(OC)c(OC)c(OC)c1	H9c2 protect 74
Nc1ccc2nc(-c3cccc(-c4nc5ccc(N)cc5[nH]4)c3)[nH]c2c1	ALR inh 99
COc1ccccc1NCC(O)Cn1c2ccccc2c2ccccc21 (configuration not stated)	ALR inh 87
CSc1nc2ccc3nc(NC(=O)c4ccc(Cl)s4)sc3c2s1	ALR inh 91
CCCCN1CC(O)=C(c2nc(-c3ccc(Br)cc3)cs2)C1=N	none
O=C(N/N=C/c1ccc(O)c(O)c1)N/N=C/c1ccc(O)c(O)c1	ALR inh 100 (no result: SUMO HTRF inh)
Cc1ccc(N2CCC(N3CCN(C4CCCCC4)C(CCO)C3)CC2)cc1 (configuration not stated)	ALR inh 99
COc1ccc(N2CCC(CNC(=O)Nc3ccc(OC)cc3OC)C2)cc1 (configuration not stated)	ALR inh 85.1
O=C(c1ccc2ccccc2c1)N1CCOCC1	none (no result: SUMO HTRF inh)
c1ccc(N2CCOCCOCCOCCOCC2)cc1	ALR inh 99
O=C1NCCCC2c3cc(O)c4ccccc4c3OC12N1CCCCC1 (configuration not stated)	SUMO HTRF inh 56.1 (no result: H9c2 protect)
CCOC(=O)c1ccc(NC(=S)N(CCN(C)C)C(C)c2ccncc2)cc1 (configuration not stated)	none
O=C(O)CCC(=O)c1ccc2ccc3cccc4ccc1c2c34	ALR inh 87 (no result: H9c2 protect)
Cc1c(Br)c(O)c(Br)c(O)c1/C=N/n1c(-c2ccccc2)n[nH]c1=S	ALR inh 97.7
Cc1cc(F)ccc1N1CCC(N2CCN(CCC(C)C)C(CCO)C2)CC1 (configuration not stated)	none
CCOC(=O)c1c(NC(=O)C(=O)N/N=C/c2ccc(O)c(OC)c2)sc2c1CCCCC2	H9c2 protect 53
O=S(=O)(c1ccc2c(c1)CCCN2)N1CCCC2CCCCC21 (configuration not stated)	none
COc1cc(/C=C2\C(=O)ON=C2c2ccccc2)cc(Cl)c1O	ALR inh 98.8
Cc1ccc(-c2nc(CS(=O)(=O)CC(=O)NCc3cccc(F)c3)c(C)o2)cc1	none
O=C(CO/N=C/c1ccc(Cl)cc1Cl)NNC(=O)c1cccc(Cl)c1	none
c1ccc2c(c1)-c1cccc3cncc-2c13	none (no result: NTR1 ag, SUMO HTRF inh, ALR inh)
CCc1cc(=O)[nH]c(SCC(=O)Nc2ccc3c(c2)OCCO3)n1	none (no result: SUMO HTRF inh, ALR inh)
CN(C)C(CNc1ccc(C(F)(F)F)cc1[N+](=O)[O-])c1ccccc1 (configuration not stated)	none
CCC(c1nnc(SCC(=O)Nc2ccc(C(=O)Nc3ccccc3OC)cc2)o1)N(C)C (configuration not stated)	ALR inh 99
